Measured values published in PubChem BioAssay AID1159580 (chemical genetic matrix, 2015).
About 2,000 (36%) of roughly 5,500 compounds were called active. Roughly 18% stayed inconclusive and do not appear here. No stated cut-off is given here; in the data, active means normalized growth mostly below about 0.91 (no sharp cut-off); inconclusive means no clear call, values can overlap the other calls; inactive means mostly above about 0.92. The list shows a part of the results.

Experiment: chemical genetic growth profiling, strain panel (AID 1159580);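 further: tested at 20 µM; growth read once vehicle control cultures reached saturation at 30 °C; 1 = growth at the plate median or of vehicle wells; lower values mean less growth of the strain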
Details: growth OD

Measured: normalized growth

CC(C)(C)NC[C@@H](O)COc1nsnc1N1CCOCC1
inactive: S. cerevisiae deletion strains, locus YJR075W, strain HOC1, hits give low values 0.995 | S. cerevisiae deletion strains, locus YKL009W, strain mrt4, hits give low values 1.03 | S. cerevisiae deletion strains, locus YKL068W, hits give low values 0.989 | S. cerevisiae deletion strains, locus YKL085W, strain MDH1 (second series), hits give low values 0.983 | S. cerevisiae deletion strains, locus YKL085W, strain MDH1, hits give low values 0.983 | S. cerevisiae deletion strains, locus YKL160W, strain elf1, hits give low values 1.01 | S. cerevisiae deletion strains, locus YKR001C, strain vps1, hits give low values 0.952 | S. cerevisiae deletion strains, locus YKR026C, strain gcn3, hits give low values 1.02 | S. cerevisiae deletion strains, locus YKR091W, strain srl3, hits give low values 1.01 | S. cerevisiae deletion strains, locus YLL001W, strain dnm1, hits give low values 1 | S. cerevisiae deletion strains, locus YLL026W, hits give low values 1.01 | S. cerevisiae deletion strains, locus YLL041C, strain sdh2, hits give low values 1.03 | S. cerevisiae deletion strains, locus YLR027C, strain aat2, hits give low values 1.01 | S. cerevisiae deletion strains, locus YLR039C, strain RIC1, hits give low values 1.01 | S. cerevisiae deletion strains, locus YLR058C, strain SHM2, hits give low values 1 | S. cerevisiae deletion strains, locus YLR102C, strain apc9, hits give low values 0.976 | S. cerevisiae deletion strains, locus YLR113W, strain HOG1, hits give low values 0.975 | S. cerevisiae deletion strains, locus YLR221C, strain rsa3, hits give low values 0.995 | S. cerevisiae deletion strains, locus YLR258W, strain gsy2, hits give low values 1.01 | S. cerevisiae deletion strains, locus YLR262C, strain YPT6 (second series), hits give low values 1.03 | S. cerevisiae deletion strains, locus YLR262C, strain YPT6, hits give low values 1.02 | S. cerevisiae deletion strains, locus YLR268W, strain sec22, hits give low values 0.961 | S. cerevisiae deletion strains, locus YLR320W, strain mms22, hits give low values 0.997 | S. cerevisiae deletion strains, locus YLR330W, strain CHS5, hits give low values 0.989 | S. cerevisiae deletion strains, locus YLR342W, strain FKS1 (second series), hits give low values 0.992 | S. cerevisiae deletion strains, locus YLR342W, strain FKS1, hits give low values 1 | S. cerevisiae deletion strains, locus YLR357W, strain rsc2, hits give low values 0.998 | S. cerevisiae deletion strains, locus YLR370C, strain arc18, hits give low values 1.02 | S. cerevisiae deletion strains, locus YLR371W, strain rom2, hits give low values 0.977 | S. cerevisiae deletion strains, locus YLR384C, strain iki3, hits give low values 1.01 | S. cerevisiae deletion strains, locus YLR418C, strain cdc73, hits give low values 1.03 | S. cerevisiae deletion strains, locus YML016C, strain PPZ1, hits give low values 0.988 | S. cerevisiae deletion strains, locus YML032C, strain rad52, hits give low values 1.01 | S. cerevisiae deletion strains, locus YML120C, strain ndi1, hits give low values 1.02 | S. cerevisiae deletion strains, locus YML124C, strain tub3, hits give low values 0.988 | S. cerevisiae deletion strains, locus YMR058W, strain fet3, hits give low values 1 | S. cerevisiae deletion strains, locus YMR078C, strain ctf18, hits give low values 0.972 | S. cerevisiae deletion strains, locus YMR125W, strain sto1, hits give low values 1.02 | S. cerevisiae deletion strains, locus YMR129W, hits give low values 1.02 | S. cerevisiae deletion strains, locus YMR205C, strain PFK2, hits give low values 1.02 | S. cerevisiae deletion strains, locus YMR223W, strain ubp8, hits give low values 1.02 | S. cerevisiae deletion strains, locus YMR231W, strain pep5, hits give low values 1.01 | S. cerevisiae deletion strains, locus YMR263W, strain SAP30, hits give low values 0.997 | S. cerevisiae deletion strains, locus YMR307W, strain GAS1, hits give low values 0.921 | S. cerevisiae deletion strains, locus YNL067W, strain RPL9B, hits give low values 0.999 | S. cerevisiae deletion strains, locus YNL071W, strain lat1, hits give low values 1.01 | S. cerevisiae deletion strains, locus YNL153C, strain GIM3, hits give low values 0.988 | S. cerevisiae deletion strains, locus YNL183C, strain NPR1, hits give low values 0.934 | S. cerevisiae deletion strains, locus YNL209W, strain ssb2, hits give low values 1.02 | S. cerevisiae deletion strains, locus YNL233W, strain BNI4, hits give low values 0.973 | S. cerevisiae deletion strains, locus YNL248C, strain rpa49, hits give low values 1.02 | S. cerevisiae deletion strains, locus YNL250W, strain rad50, hits give low values 0.969 | S. cerevisiae deletion strains, locus YNL271C, strain bni1, hits give low values 0.985 | S. cerevisiae deletion strains, locus YNL298W, strain CLA4, hits give low values 0.993 | S. cerevisiae deletion strains, locus YNL307C, strain MCK1, hits give low values 0.974 | S. cerevisiae deletion strains, locus YNL322C, strain KRE1 (second series), hits give low values 1 | S. cerevisiae deletion strains, locus YNL322C, strain KRE1, hits give low values 0.993 | S. cerevisiae deletion strains, locus YNR049C, strain mso1, hits give low values 1.01 | S. cerevisiae deletion strains, locus YNR052C, strain pop2, hits give low values 0.994 | S. cerevisiae deletion strains, locus YOL006C, strain TOP1, hits give low values 0.993 | S. cerevisiae deletion strains, locus YOL012C, strain htz1 0.711 | S. cerevisiae deletion strains, locus YOL147C, strain pex11, hits give low values 0.993 | S. cerevisiae deletion strains, locus YOR001W, strain rrp6, hits give low values 1.02 | S. cerevisiae deletion strains, locus YOR061W, strain CKA2, hits give low values 1 | S. cerevisiae deletion strains, locus YOR069W, strain VPS5, hits give low values 0.99 | S. cerevisiae deletion strains, locus YOR070C, strain gyp1, hits give low values 1.01 | S. cerevisiae deletion strains, locus YOR080W, strain dia2, hits give low values 1.02 | S. cerevisiae deletion strains, locus YOR083W, strain WHI5, hits give low values 0.981 | S. cerevisiae deletion strains, locus YOR106W, strain vam3, hits give low values 1.03 | S. cerevisiae deletion strains, locus YOR136W, strain idh2, hits give low values 0.988 | S. cerevisiae deletion strains, locus YOR144C, strain elg1, hits give low values 0.982 | S. cerevisiae deletion strains, locus YOR184W, strain ser1, hits give low values 0.989 | S. cerevisiae deletion strains, locus YOR231W, strain MKK1, hits give low values 0.988 | S. cerevisiae deletion strains, locus YOR265W, strain rbl2, hits give low values 1.02 | S. cerevisiae deletion strains, locus YOR270C, strain vph1, hits give low values 1.04 | S. cerevisiae deletion strains, locus YOR290C, strain snf2, hits give low values 1.01 | S. cerevisiae deletion strains, locus YOR316C, strain cot1, hits give low values 0.978 | S. cerevisiae deletion strains, locus YPL051W, strain arl3, hits give low values 1.01 | S. cerevisiae deletion strains, locus YPL078C, strain atp4, hits give low values 1.01 | S. cerevisiae deletion strains, locus YPL106C, strain sse1, hits give low values 0.994 | S. cerevisiae deletion strains, locus YPL240C, strain hsp82, hits give low values 1.02 | S. cerevisiae deletion strains, locus YPL241C, strain CIN2, hits give low values 0.992 | S. cerevisiae deletion strains, locus YPL256C, strain CLN2, hits give low values 0.984 | S. cerevisiae deletion strains, locus YPR119W, strain clb2, hits give low values 0.983 | S. cerevisiae deletion strains, locus YPR141C, strain kar3, hits give low values 0.973 | S. cerevisiae deletion strains, locus YPR163C, strain tif3, hits give low values 0.982 | S. cerevisiae deletion strains, locus YPR167C, strain met16, hits give low values 0.989 | S. cerevisiae deletion strains, strain wtn01, hits give low values 0.943 | S. cerevisiae strains, strain wild type, hits give low values 0.994
